# According to PubChem BioAssay AID1851 (National Center for Advancing Translational Sciences (NCATS), 2009):
# In all, about 16,000 compounds went through this assay and about 4,000 (25%) were called active. About 26% were inconclusive and are not listed. Calls follow the shape of the dose curve; as a rule, active = well fitted curve in the direction sought with a large enough effect; inconclusive = small, poorly fitted or top-dose-only effect, or effect the other way; inactive = no such curve, though single readings can be large or run the other way. Only a sample is shown.
# Biological target: Cytochrome P450 2C9 (Homo sapiens) (UniProt P11712)
# Sequence (P11712 whole entry, looked up): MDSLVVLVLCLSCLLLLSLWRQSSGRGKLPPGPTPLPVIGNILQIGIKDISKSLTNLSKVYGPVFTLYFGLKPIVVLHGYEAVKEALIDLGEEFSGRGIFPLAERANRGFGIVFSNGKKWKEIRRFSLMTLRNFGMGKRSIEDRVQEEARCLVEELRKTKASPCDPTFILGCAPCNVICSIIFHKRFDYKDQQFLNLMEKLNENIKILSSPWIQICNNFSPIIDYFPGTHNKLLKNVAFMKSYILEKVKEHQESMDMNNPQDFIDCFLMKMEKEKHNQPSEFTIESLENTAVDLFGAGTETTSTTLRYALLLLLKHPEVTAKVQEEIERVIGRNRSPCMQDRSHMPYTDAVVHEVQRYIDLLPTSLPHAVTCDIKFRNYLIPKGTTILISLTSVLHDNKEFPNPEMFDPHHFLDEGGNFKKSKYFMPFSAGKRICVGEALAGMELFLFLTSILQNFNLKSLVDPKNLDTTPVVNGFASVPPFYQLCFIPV
# Test: Cytochrome panel assay with activity outcomes
# Details: recombinant CYP, pro-luciferin dealkylation, luminescence, p450-cyp2c9; series mostly up to 57.1 µM; activity, negative = inhibition: at the top concentration
# % is scaled to controls: 0 for no effect and ±100 for the full control effect.
Compound,"activity, negative = inhibition",AC50
CO/N=C\[C@@H](NS(=O)(=O)c1ccc(C)cc1)[C@H](C)/C=C\CC(=O)OC,-27.4% [at 11.4 µM] (inactive),–
COc1cccc([C@H](O)Cn2cc(-c3cccc(CON=C(C)C)c3)nn2)c1,-2.7% [at 11.4 µM] (inactive),–
COc1cccc(Nc2ncc3nc(-c4ccc(Cl)cc4)c(=O)n(CCC#N)c3n2)c1,3.96% (inactive),–
CC(C)(O)C#Cc1ccc(C(=O)NCc2cccs2)s1,–,25.1 µM (active)
Cc1cccc(NC(=O)c2ccc([N+](=O)[O-])o2)n1,-15.3% (inactive),–
CN[C@@H]1NC(=O)c2ccccc2N1Cc1ccc(F)cc1,4.34% [at 11.4 µM] (inactive),–
COC(=O)c1sc2ccccc2c1-n1cccc1C(=O)C(=O)Nc1ccc(Cl)cc1,–,0.1 µM (active)
N#Cc1cccc(-c2ccc3ncnc(N4CCNCC4)c3c2)c1,20.7% [at 2.29 µM] (inactive),–
COc1cccc(NC(=S)NNC(=O)C(C)n2nc(C)c([N+](=O)[O-])c2C)c1 (centres undefined),–,5.01 µM (active)
CCOC(=S)NC(=O)c1sc2ccccc2c1Cl,–,0.0631 µM (active)
COc1ccccc1NC(=O)CN1CCN(C2c3ccccc3-c3ccccc32)CC1,–,0.794 µM (active)
COc1ccccc1NC(=O)COC(=O)c1ccc(S(=O)(=O)NCc2ccco2)cc1,–,0.398 µM (active)
O=C(NCCCc1ccccc1)c1cccs1,–,15.8 µM (active)
Nc1c(S(N)(=O)=O)cc(S(N)(=O)=O)cc1S(N)(=O)=O,-3.4% [at 11.4 µM] (inactive),–
O=C(CSc1nc2ccccc2o1)Nc1ccccc1N1CCCCCC1,–,12.6 µM (active)
COc1cccc(-c2nccc(-n3ccnc3)n2)c1,-24.4% [at 2.29 µM] (inactive),–
COc1ccccc1CNc1ncncc1-c1ccccc1Cl,-27.8% [at 2.29 µM] (inactive),–
C=CCNCCOCCOc1ccc(C)cc1[N+](=O)[O-],–,inactive
COC(=O)/C(=C\C(=O)c1ccccc1)Nc1cccc(C(F)(F)F)c1,–,15.8 µM (active)
CC(C)CN1CCCC2(CCN(C(=O)c3cccn3C)CC2)C1,5.73% (inactive),–
COC(=O)[C@@]1(Cc2ccc(F)cc2)[C@H]2c3cc(C(=O)N4CCCC4)n(Cc4c(CO)[nH]cc(C)c4=O)c3C[C@H]2CN1C(=O)c1ccccc1,–,10 µM (active)
CC(C)=NOCc1ccc(-c2cc(-c3ccccc3)no2)cc1,12% [at 11.4 µM] (inactive),–
Cn1c(CNS(=O)(=O)c2ccc(F)cc2)n[nH]c1=S,-10.4% (inactive),–
O=C(O)CCC(O)=C1S(=O)(=O)OCCOS1(=O)=O,8.09% [at 11.4 µM] (inactive),–

Compound,"activity, negative = inhibition",AC50
[N-]=[N+]=NC[C@@H]1O[C@@H](n2cnc3c(N)ncnc32)[C@@H]2O[C@@H]21,2.07% [at 11.4 µM] (inactive),–
Cc1cc(CNC(=O)[C@@H]2C[C@H]2[C@@H](NP(=O)(c2ccccc2)c2ccccc2)c2ccccc2)nn1C,-1.27% (inactive),–
O/N=C/c1ccccc1OCc1ccc(Cl)cc1,–,4.47 µM (active)
Cc1cc(C(=O)Nc2c(C)n(C)n(-c3ccccc3)c2=O)c2ccccc2n1,-1.95% (inactive),–
COc1ccc(-c2cc(C(F)(F)F)nc(N3CCCCC3)n2)cc1OC,–,10 µM (active)
CCOC(=O)C1C(=O)C=C(c2ccc(C)cc2)CC1c1ccco1 (centres undefined),–,3.16 µM (active)
COc1ccccc1CNc1ncnc2ccc(-c3cccc(C#N)c3)cc12,-23.5% [at 2.29 µM] (inactive),–
COc1ccc(Oc2c(C=O)c3ccccc3n2C)cc1,-13% (inactive),–
COc1cccc2c1C(=N)c1c(O)c3c(c(O)c1C2=O)C[C@](O)(C(C)=O)C[C@@H]3O[C@H]1C[C@H](N)[C@@H](O)[C@H](C)O1,-16.6% [at 11.4 µM] (inactive),–
O=C(c1ccncc1)N1CCC2(CC1)CN(c1ccc(-c3ccccc3)cc1)C2,-20.9% (inactive),–
CCc1nc(SCC(=O)c2ccc(Cl)s2)c2oc3ccccc3c2n1,–,1.12 µM (active)
CN(Cc1ccco1)c1nc(-c2ccccc2C(F)(F)F)nc2ccccc12,-1.38% [at 2.29 µM] (inactive),–
N#CCCn1c(=O)c(-c2cccc(C#N)c2)nc2cnc(N3CCOCC3)nc21,13% (inactive),–
C=CCOC(=O)/C(=C\c1cccc2ccccc12)NC(=O)c1ccccc1,–,1.41 µM (active)
Cc1cnc2cc(Cl)ccc2c1SCC(=O)O,3.69% [at 11.4 µM] (inactive),–
Nc1ccn([C@@H]2O[C@H](COC(=O)C34CC5CC(CC(C5)C3)C4)[C@@H](O)[C@@H]2O)c(=O)n1,-0.936% [at 11.4 µM] (inactive),–
O=C(c1c(O)c2ccc(Cl)cc2[nH]c1=O)C1CC1,-5.08% (inactive),–
COc1cc2nncc(SCc3ccc(Cl)c(Cl)c3)c2cc1OC,-3.4% [at 11.4 µM] (inactive),–
CC(C)(C)C(=O)OCOC(=O)[C@@H]1N2C(=O)[C@@H](NC(=O)[C@H](N)c3ccccc3)[C@H]2SC1(C)C,-31.6% [at 25.6 µM] (inactive),–
CCOc1ccc(-n2c(SCC(=O)Nc3ccc(OC)cc3OC)nc3c(c2=O)SCC3)cc1,–,4.47 µM (active)
O=C(c1csnn1)N1CCC2(CC1)CCN(c1ncccn1)CC2,6.9% (inactive),–
CCC1CCCCN1Cc1cc(OC)c(O)c([N+](=O)[O-])c1 (centres undefined),-0.234% (inactive),–
CCCCSc1nnc(-c2ccc(C)cc2)n1C,14.8% (inactive),–
CN1CCN(c2nc(-c3ccccc3)cc(C(F)(F)F)n2)CC1,-8.43% (inactive),–

Compound,"activity, negative = inhibition",AC50
COc1ccc(C2CC(=O)CC(=O)C2n2cncn2)cc1 (centres undefined),-4.99% (inactive),–
Cc1cnc(CNc2ncnc3ccc(-c4ccccc4Cl)cc23)cn1,-25% [at 2.29 µM] (inactive),–
CC(C)(C)NC(=S)Nc1ccc(Nc2ccccc2)cc1,–,7.08 µM (active)
CN[C@H](CC(=O)O)C(=O)O,11.3% (inactive),–
CC(=O)NCCNc1ncncc1-c1ccccc1C(F)(F)F,-11.4% [at 2.29 µM] (inactive),–
Cc1ccc(S(=O)(=O)N(CC(=O)N2CCN(c3ccc(F)cc3)CC2)C2CCCCC2)cc1,–,3.55 µM (active)
N.N.O=C(O)C1(C(=O)O)CCC1.[Pt],–,3.98 µM (active)
CC(=O)[C@@H](C)CCO[C@@]1(C)OCC[C@@H]1C,-15.7% [at 11.4 µM] (inactive),–
Nc1ncnc2c1ncn2[C@H]1O[C@@H](C(=O)OCCO)[C@@H](O)[C@H]1O,-1.34% [at 11.4 µM] (inactive),–
FC(F)(F)c1cc(CN2CC3(CCNCC3)C2)cc(C(F)(F)F)c1,17.3% (inactive),–
O=C(Nc1ccccc1)N1CCCC2(CCN(C(=O)c3cnccn3)CC2)C1,-14.6% (inactive),–
N[C@@](CC(=O)O)(Cc1ccccc1)C(=O)O,-1.82% [at 11.4 µM] (inactive),–
CCCCOc1cc(C[C@@H]2CNC(=O)N2)ccc1OC,-0.321% (inactive),–
COc1cccc(-c2cc(NCc3cnc(C)cn3)ncn2)c1,6.07% [at 2.29 µM] (inactive),–
COc1ccc(C2C(=O)N(CCc3ccccc3)CC(=O)N2C2CCCC2)cc1 (centres undefined),–,22.4 µM (active)
CC1=C(C(=O)OCc2ccccc2)C(c2ccc([N+](=O)[O-])cc2)NC(=O)N1CCCCCC(=O)O (centres undefined),–,15.8 µM (active)
Cc1cccc(CNc2ncncc2-c2cccnc2)c1,1.46% [at 2.29 µM] (inactive),–
NNC(=O)[C@@H](O)[C@H](O)[C@H](O)CO,-4.21% [at 11.4 µM] (inactive),–
CC(=O)NCCC(=O)Nc1sc2c(c1-c1nc3ccccc3[nH]1)CCCC2,–,11.2 µM (active)
O=C1OCC(c2ccccc2)=C1c1ccc(S(=O)(=O)N2CCOCC2)s1,–,12.6 µM (active)
CC(C)N1CCC(=NNC(=O)c2ccc(Br)o2)CC1,-17% (inactive),–
O=C(C=C1SCCS1)/C=C/c1ccco1,6.81% (inactive),–
Cc1cccc(NC(=S)NC(=O)CCc2ccccc2)c1,–,7.94 µM (active)
CO[C@@H]1COC(=O)[C@H](COCc2ccccc2)NC(=O)C/C=C\[C@@H](C)[C@H](OC)COC(=O)[C@@H](C)NC(=O)C/C=C\[C@H]1C,-22.8% [at 11.4 µM] (inactive),–

Compound,"activity, negative = inhibition",AC50
O=C(NCC1CCCO1)c1ccc(CS(=O)(=O)Cc2ccc(F)cc2)o1 (centres undefined),25.2% (inactive),–
C=CCSc1nnc(-c2cc3c(-c4ccccc4)nn(C)c3s2)n1C,–,14.1 µM (active)
CC(C)(C)NC[C@H](O)COc1cccc2c1CCC(=O)N2,8.94% [at 25.6 µM] (inactive),–
CC(=O)OC[C@H]1O[C@@H](O/N=C(\C)CCN2CCCc3nc(C)c(C)cc32)[C@H](OC(C)=O)[C@@H](OC(C)=O)[C@H]1OC(C)=O,18.1% [at 11.4 µM] (inactive),–
CS(=O)(=O)N1CCC2(CCN(Cc3nccs3)CC2)CC1,-16.9% (inactive),–
Cc1nc2cnc(Nc3ccccc3)nc2n(CCc2ccccc2)c1=O,-14.1% (inactive),–
Cc1c(Br)c([N+](=O)[O-])nn1CC(=O)NCc1cccs1,-30.1% (inactive),–
O=c1oc2cc(Oc3ccc(C(F)(F)F)cc3[N+](=O)[O-])ccc2c2c1CCCC2,–,12.6 µM (active)
NCCCCCCCCCCN,3.55% (inactive),–
O=C(c1cccc(F)c1)N1CCC2(CC1)CCN(c1ccc(-c3ccccc3)cc1)CC2,5.13% (inactive),–
Cc1ccc(N2C(=O)c3n[nH]c(C)c3C2c2ccccn2)cc1 (centres undefined),-12.8% (inactive),–
Cc1cccc(-c2noc(-c3cc4ccccc4oc3=O)n2)c1,-11.5% (inactive),–
Cn1cc(-c2nc3cncnc3n(-c3ccccc3)c2=O)c2ccccc21,-9.34% (inactive),–
Cc1ccc(=O)n(-c2ccccc2)c1,–,inactive
CCOc1ccc(N2C(=O)/C(=C/c3cccs3)N(CC(=O)OC)C2=S)cc1,29.2% (inactive),–
CCCn1c(-c2cccs2)nc2nc3ccccc3nc21,–,10 µM (active)
Clc1ccc2c(N3CCC(CCC4CCN(c5ncnc6cc(Cl)ccc56)CC4)CC3)ncnc2c1,-21% [at 11.4 µM] (inactive),–
O=C(O)CONC(=O)c1cc(OCC(F)(F)F)ccc1OCC(F)(F)F,4.3% (inactive),–
CCCCNC(=O)C1CC(=O)N(CCC(C)C)C1 (centres undefined),-21.3% (inactive),–
COc1ccc(-n2c(=O)c(C)nc3cnc(N4CCNCC4)nc32)cc1,9.08% (inactive),–
CN(C)CN1C(=O)S/C(=C2/C(=O)N(CN(C)C)c3ccccc32)C1=O,-9.33% [at 11.4 µM] (inactive),–
COc1cc(C2C(C(=O)OCCC#N)=C(C)NC3=C2S(=O)(=O)c2ccccc23)cc(OC)c1OC (centres undefined),–,7.08 µM (active)
